Experimental findings from PubChem BioAssay (EPA / NIEHS) are described below.

Conditions in all cases: mRNA level, 48 h; actives raise or lower the signal
Read-out in assay [1]: ATP-citrate lyase (ACLY), ACLY (gene 47)
Put plainly: LTEA_HepaRG_ACLY: Life Technologies and Expression Analysis (LTEA) Assay for ATP-citrate lyase (ACLY) using HepaRG (AID 2283466). Summed up: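 HepaRG, 48 h exposure, 8-pt half-log dilutions (top 100 uM), 0.5% DMSO. Readout: ACLY mRNA, TaqMan qRT-PCR, housekeeping-normalized (ACTB/GAPDH/POLR2A). Bidirectional curve fit vs DMSO.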

Read-out in assay [2]: Peroxisomal acyl-coenzyme A oxidase 1 (ACOX1) gene, ACOX1 (gene 51)
Briefly: LTEA_HepaRG_ACOX1: Life Technologies and Expression Analysis (LTEA) Assay for Peroxisomal acyl-coenzyme A oxidase 1 (ACOX1) gene using HepaRG (AID 2283467). Summed up: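 Measured by qRT-PCR against three housekeeping genes: ACOX1 transcript change in human HepaRG cells after 48 h dosing. Concentrations ran up to 100 uM in half-log steps. Curves were fitted bidirectionally relative to 0.5% DMSO.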

Read-out in assay [3]: Alkaline Phosphatase, Placental (ALPP) gene, ALPP (gene 250)
Briefly: LTEA_HepaRG_ALPP: Life Technologies and Expression Analysis (LTEA) Assay for Alkaline Phosphatase, Placental (ALPP) gene using HepaRG (AID 2283468).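 As to AC50: differentiated human HepaRG liver cells in serum-free induction medium.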 In short, it runs like this: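 Using human liver HepaRG cells, chemicals are tested in duplicate over 48 h at half-log concentrations topping at 100 uM; phenobarbital 1 mM serves as induction control. ALPP mRNA change by qRT-PCR, bidirectional fit against vehicle.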

Read-out in assay [4]: Bcl-2 (BAD) gene, BAD (gene 572)
Put plainly: LTEA_HepaRG_BAD: Life Technologies and Expression Analysis (LTEA) Assay for Bcl-2 (BAD) gene using HepaRG (AID 2283469). Summed up: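 BAD transcript change, measured by qRT-PCR against three housekeeping genes and fitted in both directions relative to 0.5% DMSO, after 48 h chemical treatment of human HepaRG liver cells at concentrations up to 100 uM.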

Read-out in assay [5]: Bcl-2 (BAX) gene, BAX (gene 581)
Briefly: LTEA_HepaRG_BAX: Life Technologies and Expression Analysis (LTEA) Assay for Bcl-2 (BAX) gene using HepaRG (AID 2283470). In short, it runs like this: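 HepaRG (human liver), 48 h exposure, duplicate wells. 8-pt curve, half-log from 100 uM, 0.5% DMSO. BAX transcript by TaqMan qRT-PCR; ACTB/GAPDH/POLR2A normalization; gain or loss vs DMSO baseline.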

Read-out in assay [6]: Alpha-fetoprotein (AFP) gene, AFP (gene 174)
Put plainly: LTEA_HepaRG_AFP: Life Technologies and Expression Analysis (LTEA) Assay for Alpha-fetoprotein (AFP) gene using HepaRG (AID 2283472). Summed up: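 HepaRG, single lot; 48 h post-plating -> serum-free induction medium; cpd 8-pt, 100 uM top, half-log, 0.5% DMSO, duplicate, 48 h. RNA -> qRT-PCR AFP, norm ACTB/GAPDH/POLR2A. Bidirectional fit vs DMSO.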

Read-out in the next assay: BCL2L11 (gene 10018)
Put plainly: LTEA_HepaRG_BCL2L11: Life Technologies and Expression Analysis (LTEA) Assay for Bcl-2 (BCL2L11) gene using HepaRG (AID 2283473). In short, it runs like this:
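Human hepatic HepaRG cultures are treated 48 h with test chemicals (maximum 100 uM, 0.5% DMSO vehicle). Expression of BCL2L11 is measured by qRT-PCR against ACTB, GAPDH and POLR2A, with activity in either direction scored relative to vehicle.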

Read-out in assay [7]: Apolipoprotein A-V (APOA5) gene, APOA5 (gene 116519)
Put plainly: LTEA_HepaRG_APOA5: Life Technologies and Expression Analysis (LTEA) Assay for Apolipoprotein A-V (APOA5) gene using HepaRG (AID 2283474). In short, it runs like this:
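Concentration-response of APOA5 expression in HepaRG: eight half-log doses to 100 uM, 48 h, qRT-PCR normalized to ACTB/GAPDH/POLR2A, bidirectional fitting with 0.5% DMSO as baseline.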

Read-out in assay [8]: Apoptosis regulator Bcl-2 (Homo sapiens) (UniProt P10415)
Put plainly: LTEA_HepaRG_BCL2: Life Technologies and Expression Analysis (LTEA) Assay for Bcl-2 gene using HepaRG (AID 2283475). In short, it runs like this: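 HepaRG, plated 48 h then switched to serum-free induction medium; dosed 48 h, 8 conc. (max 100 uM, half-log steps), duplicate, 0.5% DMSO. Lysis in RLT, RNA isolated, TaqMan qRT-PCR for BCL2; ACTB/GAPDH/POLR2A normalisation; bidirectional fit vs DMSO.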

Read-out in assay [9]: Bcl-2 (BID) gene, BID (gene 637)
Put plainly: LTEA_HepaRG_BID: Life Technologies and Expression Analysis (LTEA) Assay for Bcl-2 (BID) gene using HepaRG (AID 2283476). In short, it runs like this: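 Transcript levels of BID, measured by qRT-PCR and normalized to three housekeeping genes, were fitted bidirectionally against DMSO controls. Cells were HepaRG, dosed 48 h at up to 100 uM.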

Read-out in a further assay: Caspase-3 (Homo sapiens) (UniProt P42574)
Put plainly: LTEA_HepaRG_CASP3: Life Technologies and Expression Analysis (LTEA) Assay for cysteine-aspartic acid protease (CASP3) using HepaRG (AID 2283477). Summed up:
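Transcript-level assay: CASP3 mRNA in human HepaRG after 48 h treatment, eight half-log concentrations from 100 uM in 0.5% DMSO, quantified by qRT-PCR.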

Read-out in assay [10]: Cytochrome P450 (CYP24A1), CYP24A1 (gene 1591)
Put plainly: LTEA_HepaRG_CYP24A1: Life Technologies and Expression Analysis (LTEA) Assay for Cytochrome P450 (CYP24A1) using HepaRG (AID 2283478). Summed up: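 Gene expression of CYP24A1 by TaqMan qRT-PCR in HepaRG after 48 h treatment, highest concentration 100 uM; activity fitted in both directions relative to DMSO vehicle.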

Read-out in assay [11]: Cytochrome P450 (CYP1A2), CYP1A2 (gene 1544)
Briefly: LTEA_HepaRG_CYP1A2: Life Technologies and Expression Analysis (LTEA) Assay for Cytochrome P450 (CYP1A2) using HepaRG (AID 2283479). In short, it runs like this: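 In duplicate wells, HepaRG cultures maintained in 0.5% DMSO were treated 48 h across an 8-point, half-log series topping at 100 uM; phenobarbital (1 mM) served as induction control. Expression was read by qRT-PCR.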

Read-out in assay [12]: cysteine-aspartic acid protease (CASP8), CASP8 (gene 841)
Briefly: LTEA_HepaRG_CASP8: Life Technologies and Expression Analysis (LTEA) Assay for cysteine-aspartic acid protease (CASP8) using HepaRG (AID 2283480). In short, it runs like this:
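HepaRG, 48 h exposure, duplicate wells; 8 conc, half-log from 100 uM, 0.5% DMSO. Serum-free induction medium. CASP8 mRNA by TaqMan qRT-PCR, norm. ACTB/GAPDH/POLR2A; gain/loss fitted vs DMSO.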

Read-out in assay [13]: Cytochrome P450 2C19 (Homo sapiens) (UniProt P33261)
Put plainly: LTEA_HepaRG_CYP2C19: Life Technologies and Expression Analysis (LTEA) Assay for CYP2C19 using HepaRG (AID 2283482). In short, it runs like this:
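Endpoint: CYP2C19 mRNA change, bidirectional fit vs 0.5% DMSO. Cells: HepaRG, 48 h exposure, eight-point series topping at 100 uM. Quantitation: qRT-PCR normalized to ACTB, GAPDH, POLR2A.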

Read-out in another assay: CYP2C8 (gene 1558)
Put plainly: LTEA_HepaRG_CYP2C8: Life Technologies and Expression Analysis (LTEA) Assay for CYP2C8 using HepaRG (AID 2283483). In short, it runs like this: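 CYP2C8 mRNA induction or loss, by qRT-PCR normalized to ACTB/GAPDH/POLR2A, is read in HepaRG cells after 48 h treatment. Concentrations run from 100 uM down in half-log dilutions, with 0.5% DMSO as vehicle and baseline.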

Read-out in a further assay: CYP2C9 (gene 1559)
Briefly: LTEA_HepaRG_CYP2C9: Life Technologies and Expression Analysis (LTEA) Assay for CYP2C9 using HepaRG (AID 2283484). In short, it runs like this:
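Cells plated 48 h, switched to serum-free induction medium, then treated in duplicate for 48 h at eight concentrations (max 100 uM, 0.5% DMSO). RNA then analysed by qRT-PCR for CYP2C9; curves fitted in both directions relative to DMSO.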

Read-out in another assay: CYP2E1 (gene 1571)
Briefly: LTEA_HepaRG_CYP2E1: Life Technologies and Expression Analysis (LTEA) Assay for CYP2E1 using HepaRG (AID 2283485). In short, it runs like this: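 Human liver line HepaRG, plated 48 h, then serum-free induction medium + chemical x 48 h; 8-pt CRC from 100 uM, half-log, 0.5% DMSO, n=2. Readout: CYP2E1 mRNA qRT-PCR vs ACTB/GAPDH/POLR2A; bidirectional fit vs DMSO.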

Read-out in assay [14]: Cytochrome P450 (CYP2B6), CYP2B6 (gene 1555)
Put plainly: LTEA_HepaRG_CYP2B6: Life Technologies and Expression Analysis (LTEA) Assay for Cytochrome P450 (CYP2B6) using HepaRG (AID 2283481). In short, it runs like this: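 Human HepaRG, 48 h dosing, 0.5% DMSO vehicle, top dose 100 uM. CYP2B6 transcript by qRT-PCR, housekeeping-normalized, bidirectional curve fit.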

Read-out in assay [15]: adenosine kinase (ADK) gene, ADK (gene 132)
Briefly: LTEA_HepaRG_ADK: Life Technologies and Expression Analysis (LTEA) Assay for adenosine kinase (ADK) gene using HepaRG (AID 2283471). In short, it runs like this:
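Differentiated HepaRG cells dosed 48 h in serum-free induction medium, 0.5% DMSO vehicle, eight half-log concentrations from 100 uM, in duplicate. ADK mRNA by TaqMan qRT-PCR normalised to ACTB, GAPDH, POLR2A; bidirectional fit versus DMSO.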

Calls of active or inactive are those of the source. The calls were made as follows: active = hit-call score of the fitted dose curve at least 0.9, where 1 is the maximum; inactive = score below 0.9.

Cytochrome P450 2C19 (Homo sapiens), sequence (P33261 whole entry, looked up): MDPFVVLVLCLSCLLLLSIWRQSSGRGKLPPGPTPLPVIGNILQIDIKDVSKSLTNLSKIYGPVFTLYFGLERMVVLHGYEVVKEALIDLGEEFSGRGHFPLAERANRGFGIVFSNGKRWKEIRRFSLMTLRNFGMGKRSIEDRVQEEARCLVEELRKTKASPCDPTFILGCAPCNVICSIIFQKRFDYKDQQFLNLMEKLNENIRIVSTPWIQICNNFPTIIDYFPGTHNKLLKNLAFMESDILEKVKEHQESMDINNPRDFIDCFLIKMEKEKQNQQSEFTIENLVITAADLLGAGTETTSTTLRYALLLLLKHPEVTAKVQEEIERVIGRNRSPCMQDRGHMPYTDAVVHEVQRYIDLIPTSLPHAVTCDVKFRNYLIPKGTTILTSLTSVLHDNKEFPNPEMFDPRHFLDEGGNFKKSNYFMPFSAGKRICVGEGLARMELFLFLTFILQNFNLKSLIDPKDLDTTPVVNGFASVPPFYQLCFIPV
Apoptosis regulator Bcl-2 (Homo sapiens), sequence (P10415 whole entry, looked up): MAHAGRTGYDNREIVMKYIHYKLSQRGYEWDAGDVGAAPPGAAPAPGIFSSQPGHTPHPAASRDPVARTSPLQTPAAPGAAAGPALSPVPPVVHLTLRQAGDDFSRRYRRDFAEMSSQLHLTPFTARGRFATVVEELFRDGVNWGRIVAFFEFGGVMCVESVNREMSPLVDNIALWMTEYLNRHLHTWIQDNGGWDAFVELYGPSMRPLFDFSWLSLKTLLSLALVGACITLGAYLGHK
Caspase-3 (Homo sapiens), sequence (P42574 whole entry, looked up): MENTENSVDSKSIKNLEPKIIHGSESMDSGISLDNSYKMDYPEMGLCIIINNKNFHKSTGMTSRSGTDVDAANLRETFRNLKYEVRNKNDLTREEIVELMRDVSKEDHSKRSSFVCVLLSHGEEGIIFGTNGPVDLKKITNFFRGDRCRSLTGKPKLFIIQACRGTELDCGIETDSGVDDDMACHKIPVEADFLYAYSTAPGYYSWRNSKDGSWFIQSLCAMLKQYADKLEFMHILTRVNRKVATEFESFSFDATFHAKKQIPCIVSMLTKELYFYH

Usually AC50 stands for the midpoint of the concentration-response curve, whichever way the signal moves. For the compound `CCCCCCCCCCCCCCO`, the outcome in [1], in assay [2], in assay [3], in assay [4], in assay [5] and in assay [6] was inactive. For the same compound, the outcome (with BCL2L11 (gene 10018); in assay [7]; in assay [8]; in [9]; in the assay with Caspase-3 (Homo sapiens); in [10]) was inactive. For the same compound, the compound was called inactive (in assay [12]; in assay [13]; with CYP2C8 (gene 1558); with CYP2C9 (gene 1559); with CYP2E1 (gene 1571)). Besides, the AC50 in assay [11] was 50000 nM (active).

As to `Cn1c(=O)c2[nH]cnc2n(C)c1=O`, the call in assay [1], in [2], in assay [3], in assay [4], in assay [5] and in assay [6] was inactive. Also, the call (in the assay with BCL2L11 (gene 10018); in assay [7]; in assay [8]; with Caspase-3 (Homo sapiens); in [10]; in assay [11]) was inactive. Besides, the outcome (in assay [12]; in [14]; in assay [13]; in the assay with CYP2C8 (gene 1558); with CYP2E1 (gene 1571)) was inactive. Moreover, in assay [9], the AC50 is 312 nM (active).

`C[C@@H](Oc1ccc(CNC(=O)c2cccnc2Oc2ccc3c(c2)OCO3)c(F)c1)C(=O)O`: the result in assay [1], in assay [2], in assay [3], in [4], in assay [5] and in [6] was inactive. Moreover, the outcome (with BCL2L11 (gene 10018); in [7]; in [8]; in assay [9]; in the assay with Caspase-3 (Homo sapiens); in assay [10]) was inactive. Besides, the compound was called inactive (in assay [11]; in [12]; in assay [14]; in assay [13]; in the assay with CYP2C8 (gene 1558); with CYP2C9 (gene 1559)).

For `CCCCCCCC/C=C\CCCCCCCC(=O)OC[C@@H](O)[C@H]1OC[C@H](O)[C@H]1O`, the result in assay [1], in [2], in assay [3], in [4], in assay [5] and in [6] was inactive. In addition, the outcome (with BCL2L11 (gene 10018); in assay [7]; in assay [8]; in [9]; in the assay with Caspase-3 (Homo sapiens); in assay [10]) was inactive. In addition, the call (in assay [11]; in [12]; in [14]; in assay [13]; in the assay with CYP2C8 (gene 1558); in the assay with CYP2C9 (gene 1559)) was inactive.

`CC(C)CCCCCCOC(=O)C1CCCCC1C(=O)OCCCCCCC(C)C` (stereo not given): the result (in [1]; in assay [2]; in [4]; in assay [5]; in assay [6]; in the assay with BCL2L11 (gene 10018)) was inactive. Besides, the result (in [8]; in assay [10]; in [13]; with CYP2C8 (gene 1558); in the assay with CYP2C9 (gene 1559)) was inactive. The AC50 was 3.16 nM (active) in assay [3]; 3.16 nM (active) in assay [15]; 3.16 nM (active) in assay [7]; 3.16 nM (active) in assay [9]; 3.16 nM (active) in the assay with Caspase-3 (Homo sapiens); 50000 nM (active) in [11]. Further, the AC50 in [12] is 3.16 nM (active).

Consider `Cc1ccc(S(=O)(=O)NC(=O)NN2CCCCCC2)cc1`, for which the result (in [1]; in assay [2]; in assay [4]; in assay [5]; in assay [6]; with BCL2L11 (gene 10018)) was inactive. Further, the outcome (in [7]; in [8]; in assay [9]; in the assay with Caspase-3 (Homo sapiens); in [12]) was inactive. For the same compound, the AC50 in [3] is 161 nM (active).

Consider `Cc1ncc([C@@H](CCCCCCc2ccc3c(n2)NCCC3)CC(=O)O)cn1`, for which the call in assay [1], in assay [2], in [3], in [4], in assay [5] and in assay [15] was inactive. The call (in assay [6]; with BCL2L11 (gene 10018); in assay [7]; in assay [8]; in assay [9]; with Caspase-3 (Homo sapiens)) was inactive. For the same compound, the compound was classed as inactive (in assay [10]; in [11]; in assay [12]; in [13]; with CYP2C8 (gene 1558); in the assay with CYP2C9 (gene 1559)).
